Screening data: PubChem, several laboratories
BJeLR viability: BJeLR cell viability loss; 300,000 tested, 0.17% active; BJeLR (HRASV12) viability, CellTiter-Glo ATP luminescence, 48 h; inhibition, % (concentration not given with the values); in the data active means inhibition above about 50%
VHR inh abs: inhibitors of human VHR1 phosphatase (DUSP3). recombinant VHR phosphatase, pNPP absorbance. inhibition, % at 13.3 µM. 290,000 tested, 0.52% active. AID 1654; in the data active means inhibition above about 50%
Target sequence (P51452 whole entry, looked up): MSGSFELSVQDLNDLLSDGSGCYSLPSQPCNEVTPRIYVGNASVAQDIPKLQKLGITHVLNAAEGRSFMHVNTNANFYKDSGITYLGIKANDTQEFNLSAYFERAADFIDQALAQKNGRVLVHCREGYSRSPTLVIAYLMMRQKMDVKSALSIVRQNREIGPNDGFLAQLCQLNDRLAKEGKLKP
PrPC surface inh: inhibitors of human cell surface prion protein PrPC. P04156. TR-FRET read-out. inhibition, % at 13.8 µM. 370,000 tested, 0.43% active. AID 720596; in the data active means inhibition above about 24%; further: 0% = median of the test wells and 100% = reference compound wells
3CLpro inhibitor: SARS-CoV 3CLpro protease inhibition | AID 1706 | recombinant SARS-CoV 3CLpro, quenched FRET peptide cleavage | inhibition, % at 6 µM | P0C6X7 | 290,000 tested, 0.14% active; in the data active means inhibition above about 12%
Starred values were filed as active, the others as inactive; . = no result given. In the library only some 1.1% were active in any assay of this set; here they are far more common.

SMILES | BJeLR viability | VHR inh abs | PrPC surface inh | 3CLpro inhibitor
CCn1cc(C(=O)NNC(=O)c2ccc(Cl)cc2)c(=O)c2ccc(C)nc21 | -4.2 | 52.1* | . | 0.3
C[C@@]12C(=O)N(c3cccc(F)c3)C(=O)N1[C@H](c1ccc(Cl)cc1)[C@@H]1C(=O)N(C3CCCCC3)C(=O)[C@@H]12 | 0.5 | . | 0.4 | .
COc1cccc(NC(=O)c2ccc3c(O)c(S(=O)(=O)c4ccccc4)c(=O)[nH]c3c2)c1 | -5.6 | -12.2 | -4.0 | 8.0
O=C(Cn1nc(-c2ccc(Cl)cc2)ccc1=O)NCC1COCCO1 (stereo unspecified) | -5.4 | 52.0* | -1.8 | -5.4
C=C1C(=O)O[C@@H]2C[C@@H](C)[C@@H]3C4OC4C(=O)[C@@]3(C)[C@@H](O)[C@H]12 (stereo partly specified) | 36.6 | -4.1 | 36.1* | .
COC(=O)c1ccc(-c2cc(C(=O)O)c3cc4c(cc3n2)OCCO4)cc1 | 10.2 | 51.7* | -8.2 | -0.3
O=C(CCCc1c[nH]c2ccccc12)N[C@@H](Cc1c[nH]c2ccccc12)C(=O)O | 5.4 | -2.0 | 3.5 | -0.3
Cc1nn(C)c(C)c1S(=O)(=O)N(CC(=O)N1CCc2ccccc21)c1ccc(C(C)C)cc1 | -5.7 | 50.3* | 6.7 | 1.6
CC(C)OCCCn1c(=O)c2ccccc2n2c(CCC(=O)NC3CCN(Cc4ccccc4)CC3)nnc12 | -7.1 | 52.7* | -6.9 | 6.5
O=Cc1ccc(OC(=O)C2CC(=O)N(c3ccc(F)cc3)C2)cc1 (stereo unspecified) | 4.4 | 51.2* | 7.9 | -5.3
Cc1ccnc(NC(=O)c2ccc(COc3c(F)c(F)cc(F)c3F)o2)c1 | 2.5 | 58.2* | -3.7 | -5.5
CCOC(=O)Cc1csc(NC(=S)NC(=O)c2ccccc2C)n1 | -3.5 | 52.7* | 0.7 | 2.9
COCCNC(=O)c1oc2ccc3c(c2c1C)C(O)CC(C)(C)O3 (stereo unspecified) | 1.4 | 56.9* | 8.7 | -0.6
CCC1CN(C(=O)NCc2ccc(F)cc2)c2cc(Cl)ccc2O1 (stereo unspecified) | 6.8 | 57.3* | -1.5 | 3.4
[C-]#[N+][C@]12C(=O)[C@H](C=C(Cl)[C@@]1(C)C=C)C(C)(C)[C@H]1C(=O)N(C)c3cccc2c31 | . | . | 9.7 | .
CCn1c(SCC(=O)N2c3ccccc3CCc3ccccc32)nnc1-c1ccc(OC)cc1 | 8.3 | 55.4* | . | 6.6
COc1ccc(S(=O)(=O)N2CCC(C(=O)NCCC(=O)Nc3ccc(Cl)cc3)CC2)cc1 | 0.7 | 56.7* | -5.1 | -5.8
CCN(CC)CCCNC(=O)c1oc2ccc3c(c2c1C)C(O)CC(C)(C)O3 (stereo unspecified) | 4.3 | 82.7 | -7.9 | 0.4
O=C(O)c1ccc(CN2C(=O)c3cccc4c([N+](=O)[O-])ccc(c34)C2=O)cc1 | 72.9* | -16.2 | . | 3.2
CCOC(=O)N1CCC(NC(=O)c2cccn3c(=O)c4cc(Br)ccc4nc23)CC1 | -0.8 | 83.6* | -13.5 | 1.4
CCCCCCC12C(=Cc3cc(C)ccc31)c1ccccc1C(CC(=O)NCc1ccccc1)N2C(=O)OC (stereo unspecified) | . | . | -0.7 | .
CN(C(=O)c1cccc(NC(=O)Cc2ccc(NC(=O)C3CCCN(C(=O)C4CCC4)C3)cc2)c1)C1CCCCC1 (stereo unspecified) | . | . | -2.8 | .
CSc1nsc2nc(=O)c(/C=C3\C(C)=Nc4ccc(C)cc43)c(N)n12 | -2.3 | 37.4 | -3.7 | -2.6
O=C(c1ccccc1)N1CCC(c2nc3c(nnn3Cc3ccco3)c(=O)[nH]2)CC1 | 12.1 | 50.0* | 0.5 | 0.6
COc1ccc2cc(C(=O)N3CCc4ccccc43)[nH]c2c1 | -8.3 | 52.6* | -3.8 | -5.5
SMILES | BJeLR viability | VHR inh abs | PrPC surface inh | 3CLpro inhibitor
Cc1c(C(=O)N(CCO)Cc2ccccc2)oc2c(F)cccc12 | -10.3 | 55.5* | 9.3 | -3.1
COc1ccc(NC2CCCN(C(=O)CCc3ccncc3)C2)cc1OC (stereo unspecified) | 4.7 | 54.2* | -11.6 | -7.8
COc1ccc(C(=O)c2ccc(Cl)cc2)cc1 | 2.2 | -1.7 | 6.5 | -2.2
CCOC(=O)Cc1csc(NC(=O)CSc2nc(N)c3c(C)c(C)sc3n2)n1 | -4.0 | 50.3* | 10.8 | 0.1
Cc1cc(C(=O)c2ccc(Cl)cc2)c(NC(=O)CCl)s1 | -2.4 | 4.1 | -15.9 | 6.3
O=C(O)CCN1CCc2ccccc2C1c1ccncc1 (stereo unspecified) | -0.6 | 0.4 | 0.2 | -7.3
CCCCCCCCN1C(=O)[C@@H](CC(=O)N2CCCCC2)C[C@@]2(C(=O)OC)C1=C[C@H](C1CCCC1)O[C@@H]2C | . | . | 0.4 | .
CS(=O)(=O)N(CC(=O)O)Cc1cccc(CN(CC(=O)O)S(C)(=O)=O)c1 | -11.5 | 16.6 | 1.7 | -5.5
COc1ccc(C(=O)C2CCCN(C3CSCCSC3)C2)c(OC)c1 (stereo unspecified) | -1.4 | 56.6* | -2.4 | 5.7
COc1ccc(NC(=O)CSCC(=O)N(C)CC(=O)Nc2cccc3ccccc23)cc1 | -2.0 | . | 5.3 | .
O=C(O)Cn1cc(/C=C2\C(=O)NC(=O)N(c3ccc(Cl)cc3)C2=O)c2ccccc21 | 6.9 | 7.2 | 1.2 | 3.7
Cc1cc(C(=O)Nc2cccc3c2O[C@@H](CN(C)S(C)(=O)=O)[C@H](C)CN([C@@H](C)CO)C3=O)n(C)n1 | . | . | -0.2 | .
Cc1cccc(OCCC(=O)Nc2ccc(C)c(S(=O)(=O)N3CCCCC3)c2)c1 | -13.2 | 51.3* | 21.3 | 11.4
Cc1ccc(NC(=S)N2CCCCCC2)c(C)c1 | 0.7 | 52.8* | -4.8 | -2.8
CC1=C(C(=O)Nc2ccc(CC(=O)NCc3ccccc3C)cc2)SCCO1 | -13.7 | 23.2 | 2.0 | -2.9
COc1cc(-c2cc(C(=O)O)c3cc4c(cc3n2)OCCO4)cc(OC)c1OC | -15.7 | 39.7 | -12.4 | 0.9
Cc1ncc(CO)c(/C=N/NC(=O)c2ccc(O)cc2)c1O | -1.7 | 25.6 | 4.2 | 0.8
CSc1ccc(CNCc2ccc3c(c2)OCO3)cc1 | 3.2 | 55.4* | -4.0 | 4.3
CCCCOCCCNC(=O)C[C@@H]1C[C@]2(C(=O)OCC)CCC3=C2N(CCC3)C1=O | . | . | 9.9 | .
CN1CCN(c2ccc([N+](=O)[O-])c3no[n+]([O-])c23)CC1 | 71.5* | -7.7 | 2.6 | -37.7
CCc1ccc2nc3c(c(C(=O)O)c2c1)CCC3 | 4.0 | -7.5 | -6.2 | 0.4
S=C1Cc2ccccc2N1 | -5.4 | 11.6 | 40.8* | -68.5
COc1cccc(N2CCN(c3ncnc4c3[nH]c3ccc(F)cc34)CC2C)c1 (stereo unspecified) | 36.4 | 14.7 | 85.4* | 1.1
c1ccc(-c2nnc(-c3ccccn3)c(-c3ccccn3)n2)nc1 | -3.0 | -3.1 | -15.5 | 0.3
CCN(CC)C(=O)c1ccc2nc([C@H]3C[C@H](O)[C@@H](CO)O3)[nH]c2c1 | . | . | -3.2 | .
SMILES | BJeLR viability | VHR inh abs | PrPC surface inh | 3CLpro inhibitor
Cc1noc(C)c1-c1ccc(C(=O)NCCC(F)(F)F)c2occc12 | . | . | -8.1 | .
O=c1[nH]c(-c2ccccc2)cn1C1CCN(Cc2ccc(-c3nc4ccc(Br)cc4nc3-c3ccccc3)cc2)CC1 | . | . | 31.4* | .
COc1ccc(NCc2ccc3c(c2)OCO3)cc1Cl | -4.9 | -1.8 | 0.7 | -2.9
CCOC(=O)Nc1ccc2nc3n(c(=O)c2c1)CCCCC3 | . | 11.9 | 6.8 | 2.7
C=CCOc1ccccc1CN(C(=O)CCl)c1ccc2c(c1)OCO2 | 124.8* | 30.7 | 3.2 | 3.1
Cc1onc(-c2ccccc2Cl)c1C(=O)NC(=S)NCC(=O)c1ccccc1 | 2.4 | 57.4* | 1.4 | -3.3
